From PubChem BioAssay (Tox21)
A number with no mark means an inactive call. Inconclusive results are not listed. Where a call stands in place of a potency, no number is given. Calls of active or inactive are those of the source. Unless noted, the call rests on the fitted dose curve; in most records, active means well fitted curve in the direction sought with a large enough effect in the repeat runs; inconclusive means weak or mixed curves; inactive means no such curve, though single readings can be large; an effect the other way counts as inactive or inconclusive.

Key:
[1] = qHTS assay to identify small molecule antagonists of the estrogen receptor alpha (ER-alpha) signaling pathway using the BG1 cell line in the presence of 0.1 nM 17-beta-estradiol - cell viability counter screen (AID 1259241); further: nearly all actives have a fitted effect of over 40% in size
Method in brief: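 VM7Luc4E2 cells (endogenous ER-alpha, 4×ERE-luciferase), hormone-starved 5 days in charcoal-stripped FBS, were treated with compounds plus 0.1 nM 17beta-estradiol for 22 hr at 37C; viability read in same wells as CellTiter-Fluor live-cell protease fluorescence.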

[2] = biological target: Estrogen receptor (Homo sapiens) (UniProt P03372); experiment: qHTS assay to identify small molecule antagonists of the estrogen receptor alpha (ER-alpha) signaling pathway using the BG1 cell line in the presence of 0.1 nM 17-beta-estradiol (AID 1259244); further: nearly all actives have a fitted effect of over 50% in size; further: potency means the concentration at half of the fitted maximal effect
Method in brief: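 Cells: VM7Luc4E2, endogenous ER-alpha, 4x ERE-luc stable. Pre-culture 5 d, phenol red-free, charcoal-stripped FBS. Plated 24 h, compound + E2 0.1 nM final, 22 h 37C/5% CO2. Readout ONE-Glo luminescence.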

[3] = qHTS assay to identify small molecule HDAC inhibitors (AID 1259364); further: top concentration of the series differs between compounds; nearly all actives have a fitted effect of over 45% in size
Method in brief: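 Luminescence from a cell-permeant luminogenic class I/II HDAC substrate reports endogenous deacetylase activity in intact HCT-116 cells treated with compounds for 2 h.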

[4] = qHTS assay to identify small molecule HDAC inhibitors - cell viability counter screen (AID 1259365); further: series mostly up to about 92 µM; nearly all actives have a fitted effect of over 50% in size
Method in brief: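 Wild-type HCT-116 cells were seeded at 1,500 per well, incubated overnight at 37 C, then exposed to compounds in DMSO for 2hr. Viability was read by CellTiter-Glo luminescence after 30min at room temperature.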

[5] = qHTS assay to identify small molecule agonists of the sonic hedgehog signaling (Shh) pathway - cell viability counter screen (AID 1259366); further: nearly all actives have a fitted effect of over 50% in size; further: potency means the concentration at half of the fitted maximal effect
Method in brief: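 NIH/3T3-derived 3T3 Gli1-Luc cells (stable Gli1-responsive firefly luciferase reporter) were seeded, rested 4 hr at 37 C/5% CO2, then exposed to compounds in DMSO for 24 hr; viability was read by CellTiter-Fluor fluorescence in the same wells.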

[6] = qHTS assay to identify small molecule antagonists of the sonic hedgehog signaling (Shh) pathway - cell viability counter screen (AID 1259367); further: nearly all actives have a fitted effect of over 55% in size
Method in brief: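 Seed 3T3 Gli1-Luc cells at 2,000 per well; incubate 4 hr; add compound in DMSO, then conditioned medium; incubate at 37C with 5% CO2; add CellTiter-Fluor after 23 hr; read fluorescence 1 hr later.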

[7] = qHTS assay to identify small molecule agonists of the sonic hedgehog signaling (Shh) pathway (AID 1259368; calls by dose curve; further: series mostly up to about 92 µM; nearly all actives have a fitted effect of over 15% in size)
Method in brief: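 3T3Gli1-Luc (NIH/3T3 clone, stable Gli1-Luc); 4 hr pre-incubation, then cpd in DMSO 24 hr, 37 C/5% CO2; luciferase reagent 30 min RT; luminescence.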

[8] = qHTS assay to identify small molecule antagonists of the sonic hedgehog signaling (Shh) pathway (AID 1259369; calls by dose curve; further: nearly all actives have a fitted effect of over 45% in size; further: potency means the concentration at half of the fitted maximal effect)
Method in brief: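 3T3Gli1-Luc, conditioned-medium-stimulated, 24hr cpd, 37C/5% CO2; Gli1-driven firefly Luc luminescence after 30min RT with luciferase reagent. Cells plated 4hr before cpd.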

[9] = biological target: Estrogen receptor (Homo sapiens) (UniProt P03372); experiment: qHTS assay to identify small molecule agonists of the estrogen receptor alpha (ER-alpha) signaling pathway in the presence of an antagonist (AID 1259383; calls by dose curve; further: top concentration of the series differs between compounds; nearly all actives have a fitted effect of over 15% in size)
Method in brief: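 VM7Luc4E2, endog. ER-alpha + 4×ERE-luc; charcoal-stripped FBS, phenol red-free, 5 d; 24hr plating; +10.0nM ICI-182,780 (final); cpds 15 conc, 22hr, 37C/5% CO2; ONE-Glo luminescence.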

[10] = qHTS assay to identify small molecule agonists or antagonists of the thyroid stimulating hormone receptor (TSHR) signaling pathway - wild type cell line counter screen (AID 1259384; calls by dose curve)
Method in brief: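 Wild-type Hek293 cells, 800/well, 18 h at 37C, then compound with Ro20-1724 for 30 min RT. cAMP by HTRF (cAMP-d2/anti-cAMP cryptate), 1 h RT, fluorescence read. 15 concentrations, triplicates.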

[11] = biological target: Thyrotropin receptor (Homo sapiens) (UniProt P16473); experiment: qHTS assay to identify small molecule antagonists of the thyroid stimulating hormone receptor (TSHR) signaling pathway (AID 1259385; calls by dose curve; further: nearly all actives have a fitted effect of over 20% in size)
Method in brief: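 TSHR-HEK293 cells (800/well) plated 18 h, then compounds with Ro20-1724 and TSH at 1.5 ng/mL final, 30 min at room temperature. cAMP quantified by HTRF (cAMP-d2/anti-cAMP-cryptate, 1 h); 15 concentrations in triplicate.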

[12] = qHTS assay to identify small molecule phospholipidosis (PLD) inducers (AID 1259344; active means well fitted curve in the direction sought with a large enough effect; an effect the other way counts as inactive or inconclusive)
Method in brief: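 Quantitative HTS in HepG2: compound plus LipidTOX Red dye for 24 h, paraformaldehyde fixation with Hoechst 33342, widefield high-content imaging; amiodarone as positive and DMSO as negative control.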

[13] = qHTS assay to identify small molecule agonists of the estrogen receptor beta (ER-beta) signaling pathway - cell viability counter screen (AID 1259380); further: nearly all actives have a fitted effect of over 30% in size; further: potency means the concentration at half of the fitted maximal effect
Method in brief: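 HEK293T ER-beta-UAS-bla; 2% CS-FBS; 6 hr pre-plate, 16 hr cpd at 37C/5% CO2; LiveBLAzer read first, then CellTiter-Glo 30 min RT, luminescence.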

[14] = qHTS assay to identify small molecule antagonists of the estrogen receptor beta (ER-beta) signaling pathway - cell viability counter screen (AID 1259382); further: series mostly up to about 92 µM; nearly all actives have a fitted effect of over 55% in size
Method in brief: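 Cells: ER-beta-UAS-bla HEK293T, 2,000/well, 2% CS-FBS, 6 hr settle. Cpd + E2 (1nM final), 16 hr, 37C/5% CO2. Bla FRET substrate 2 hr RT, then CellTiter-Glo 30 min RT, luminescence.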

[15] = biological target: Estrogen receptor beta (Homo sapiens) (UniProt Q92731); experiment: qHTS assay to identify small molecule agonists of the estrogen receptor beta (ER-beta) signaling pathway (AID 1259377; active means well fitted activation curve with a large enough effect in the signal ratio in the repeat runs, not every such curve was filed as active; the % refers to the signal ratio)
Method in brief: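 ER-beta-UAS-bla HEK293T (GripTite) cells carrying a UAS-driven beta-lactamase reporter, in medium with 2% charcoal-stripped FBS, were exposed to compounds for 16 hr at 37C; LiveBLAzer B/G FRET substrate was then added and fluorescence read after 2 hours at room temperature.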

[16] = biological target: Estrogen receptor beta (Homo sapiens) (UniProt Q92731); experiment: qHTS assay to identify small molecule antagonists of the estrogen receptor beta (ER-beta) signaling pathway (AID 1259378; active means well fitted inhibition curve with a large enough effect in the signal ratio in the repeat runs, not every such curve was filed as active; the % refers to the signal ratio)
Method in brief: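 ER-beta-UAS-bla HEK293T cells in 2% charcoal-stripped FBS medium treated with compound plus 1nM final 17-beta-estradiol for 16 hr at 37C. Beta-lactamase reporter read by FRET substrate fluorescence after 2 hours at room temperature.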

[17] = qHTS assay to identify small molecule agonists of the androgen receptor (AR) signaling pathway in the presence of an antagonist - cell viability counter screen (AID 1259379); further: nearly all actives have a fitted effect of over 25% in size; further: potency means the concentration at half of the fitted maximal effect
Method in brief: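 Cells: MDA-kb2 (MMTV-luc, AR and GR elements), 3,000/well, 5 hr settle. Added: nilutamide 3.0uM final, then compounds (15 conc.). Incubation: 16 hr, 37C, no CO2. Read-out: CellTiter-Fluor, 1 hr, fluorescence.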

[18] = biological target: Androgen receptor (Homo sapiens) (UniProt P10275); experiment: qHTS assay to identify small molecule antagonists of the androgen receptor (AR) signaling pathway using the MDA cell line in the presence of 0.5 nM R1881 (AID 1259243); further: nearly all actives have a fitted effect of over 50% in size; further: potency means the concentration at half of the fitted maximal effect
Method in brief: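 Luciferase luminescence is the read-out: compounds are tested for suppressing 0.5 nM R1881-driven MMTV reporter activity in MDA-kb2 cells after 16 hr at 37C.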

[19] = biological target: Androgen receptor (Homo sapiens) (UniProt P10275); experiment: qHTS assay to identify small molecule agonists of the androgen receptor (AR) signaling pathway in the presence of an antagonist (AID 1259381; calls by dose curve; further: nearly all actives have a fitted effect of over 15% in size)
Method in brief: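 MDA-kb2 cells, 3,000/well, rested 5hr at 37C/0% CO2 → nilutamide 3.0uM final or buffer → compounds, 15 conc. → 16hr at 37C → ONE-Glo, 30min RT → luminescence.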

Estrogen receptor (Homo sapiens), sequence (P03372 whole entry, looked up): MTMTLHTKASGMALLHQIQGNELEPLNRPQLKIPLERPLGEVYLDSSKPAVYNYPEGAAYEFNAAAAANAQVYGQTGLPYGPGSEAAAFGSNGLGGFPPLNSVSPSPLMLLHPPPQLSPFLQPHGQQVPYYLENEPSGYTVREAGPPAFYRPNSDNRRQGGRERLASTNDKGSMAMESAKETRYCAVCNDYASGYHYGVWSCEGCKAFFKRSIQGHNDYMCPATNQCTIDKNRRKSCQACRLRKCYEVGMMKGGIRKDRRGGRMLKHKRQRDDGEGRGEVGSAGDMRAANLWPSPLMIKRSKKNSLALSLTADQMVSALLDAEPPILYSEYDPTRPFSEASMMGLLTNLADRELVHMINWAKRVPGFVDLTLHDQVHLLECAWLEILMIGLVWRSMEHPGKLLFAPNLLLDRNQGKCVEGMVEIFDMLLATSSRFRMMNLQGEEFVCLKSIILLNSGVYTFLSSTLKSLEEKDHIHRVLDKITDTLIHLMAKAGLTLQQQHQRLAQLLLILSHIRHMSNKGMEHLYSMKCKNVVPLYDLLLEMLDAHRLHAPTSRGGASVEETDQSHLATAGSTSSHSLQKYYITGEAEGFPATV
Estrogen receptor beta (Homo sapiens), sequence (Q92731 whole entry, looked up): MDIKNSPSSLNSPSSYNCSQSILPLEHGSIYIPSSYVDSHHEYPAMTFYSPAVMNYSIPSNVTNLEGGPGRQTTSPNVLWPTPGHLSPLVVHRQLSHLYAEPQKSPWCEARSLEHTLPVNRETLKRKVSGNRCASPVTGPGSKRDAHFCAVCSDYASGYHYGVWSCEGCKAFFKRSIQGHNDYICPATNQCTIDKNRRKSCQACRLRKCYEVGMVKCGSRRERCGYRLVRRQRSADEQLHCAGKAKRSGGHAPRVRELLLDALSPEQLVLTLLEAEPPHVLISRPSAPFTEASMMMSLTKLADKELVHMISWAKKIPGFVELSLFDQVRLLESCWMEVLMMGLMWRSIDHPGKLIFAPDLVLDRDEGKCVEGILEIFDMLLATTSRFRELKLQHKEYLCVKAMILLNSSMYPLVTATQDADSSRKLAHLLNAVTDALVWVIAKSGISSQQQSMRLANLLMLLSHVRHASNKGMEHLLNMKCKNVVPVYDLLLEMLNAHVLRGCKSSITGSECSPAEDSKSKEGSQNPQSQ
Thyrotropin receptor (Homo sapiens), sequence (P16473 whole entry, looked up): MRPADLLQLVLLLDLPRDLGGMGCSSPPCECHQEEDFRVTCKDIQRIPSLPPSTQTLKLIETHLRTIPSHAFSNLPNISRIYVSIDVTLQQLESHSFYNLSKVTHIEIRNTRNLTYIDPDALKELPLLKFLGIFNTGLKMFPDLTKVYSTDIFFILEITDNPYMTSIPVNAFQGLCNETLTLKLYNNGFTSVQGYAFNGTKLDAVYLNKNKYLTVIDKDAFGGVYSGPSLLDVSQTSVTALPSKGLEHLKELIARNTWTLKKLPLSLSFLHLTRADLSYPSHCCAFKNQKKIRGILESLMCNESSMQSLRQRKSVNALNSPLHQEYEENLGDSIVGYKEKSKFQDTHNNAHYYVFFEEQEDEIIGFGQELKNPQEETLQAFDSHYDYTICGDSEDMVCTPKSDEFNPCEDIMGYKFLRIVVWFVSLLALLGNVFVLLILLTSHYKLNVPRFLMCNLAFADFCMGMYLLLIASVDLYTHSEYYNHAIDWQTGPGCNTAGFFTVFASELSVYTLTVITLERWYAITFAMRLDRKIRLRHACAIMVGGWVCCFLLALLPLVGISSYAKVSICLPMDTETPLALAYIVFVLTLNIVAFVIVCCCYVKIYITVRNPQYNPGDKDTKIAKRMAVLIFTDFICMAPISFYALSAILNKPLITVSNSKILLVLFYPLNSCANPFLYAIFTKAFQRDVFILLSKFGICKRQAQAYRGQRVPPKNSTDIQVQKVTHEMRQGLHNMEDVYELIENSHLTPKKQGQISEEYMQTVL
Androgen receptor (Homo sapiens), sequence (P10275 whole entry, looked up): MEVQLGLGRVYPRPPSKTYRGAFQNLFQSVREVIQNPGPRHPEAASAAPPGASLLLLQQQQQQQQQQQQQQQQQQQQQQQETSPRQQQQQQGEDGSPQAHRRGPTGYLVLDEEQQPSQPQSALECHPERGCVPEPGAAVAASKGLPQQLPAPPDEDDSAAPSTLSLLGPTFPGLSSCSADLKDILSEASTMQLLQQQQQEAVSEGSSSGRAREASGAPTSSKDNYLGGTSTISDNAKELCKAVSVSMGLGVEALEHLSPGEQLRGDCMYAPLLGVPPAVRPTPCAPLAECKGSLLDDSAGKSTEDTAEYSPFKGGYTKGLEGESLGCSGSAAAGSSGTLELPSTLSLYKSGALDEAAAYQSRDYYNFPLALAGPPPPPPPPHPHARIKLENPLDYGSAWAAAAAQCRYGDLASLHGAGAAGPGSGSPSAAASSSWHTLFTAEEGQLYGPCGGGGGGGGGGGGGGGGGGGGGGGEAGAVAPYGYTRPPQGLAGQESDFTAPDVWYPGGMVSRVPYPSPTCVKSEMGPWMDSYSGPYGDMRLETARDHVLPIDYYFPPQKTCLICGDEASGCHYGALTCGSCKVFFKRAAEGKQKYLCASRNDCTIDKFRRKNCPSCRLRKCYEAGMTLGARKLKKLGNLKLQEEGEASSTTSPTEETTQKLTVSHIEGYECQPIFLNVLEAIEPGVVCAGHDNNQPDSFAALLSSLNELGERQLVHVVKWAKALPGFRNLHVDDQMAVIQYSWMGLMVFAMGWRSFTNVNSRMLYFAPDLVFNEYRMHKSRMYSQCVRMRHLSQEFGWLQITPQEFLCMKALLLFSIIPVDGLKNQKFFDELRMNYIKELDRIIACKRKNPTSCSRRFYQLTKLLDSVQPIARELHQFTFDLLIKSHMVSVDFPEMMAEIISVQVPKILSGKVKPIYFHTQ

| SMILES | Potency [1] | Potency [2] | Potency [3] | Potency [4] | Potency [5] | Potency [6] | Potency [7] | Potency [8] | Potency [9] | outcome [10] | Potency [11] | outcome [12] | Potency [13] | Potency [14] | Potency [15] | Potency [16] | Potency [17] | Potency [18] | Potency [19] | PLD induction [12] |
| --- | --- | --- | --- | --- | --- | --- | --- | --- | --- | --- | --- | --- | --- | --- | --- | --- | --- | --- | --- | --- |
| CC1(C)CCC(Cc2ccc(Cl)cc2)C1(O)Cn1cncn1 (configuration not stated) | inactive | 61.1 µM (active) | inactive | inactive | inactive | inactive | inactive | 27.3 µM (active) | inactive | inactive | inactive |  |  |  |  |  |  |  |  |  |
| CCOP(=O)(OCC)O/C(=C/Cl)c1ccc(Cl)cc1Cl | inactive |  | inactive | inactive | inactive | inactive | inactive |  | inactive | inactive |  | inactive | inactive | inactive |  |  |  |  |  |  |
| Clc1cc(C(Cl)(Cl)Cl)cnc1Cl | inactive | inactive | inactive | inactive | inactive | inactive |  |  | inactive | inactive | inactive |  |  | inactive | inactive | inactive | 24.3 µM (active) |  |  |  |
| Clc1cc(Cl)c(Cl)c(Cl)c1 | inactive | inactive | inactive | inactive | inactive | inactive | inactive | inactive | inactive | inactive | inactive |  |  | inactive |  |  | inactive |  |  |  |
| Brc1ccc(Oc2ccccc2)cc1 | inactive | inactive | inactive | inactive | inactive |  |  |  | inactive | inactive | inactive |  |  | inactive |  |  |  |  |  |  |
| CN1C(=O)NC(=O)C(C)(C2=CCCCC2)C1=O (configuration not stated) | inactive |  | inactive | inactive | inactive | inactive | inactive | inactive |  | inactive | inactive | inactive | inactive | inactive |  | inactive | inactive |  |  |  |
| CO/N=C(/C(=O)OC)c1ccccc1COc1ccccc1C | inactive | inactive | inactive | inactive | inactive | inactive | inactive | 4.33 µM (active) | inactive | inactive | inactive |  | 15.4 µM (active) | inactive |  |  | 54.5 µM (active) | 17.2 µM (active) | inactive |  |
| CS/C(C)=N/OC(=O)N(C)SN(C)C(=O)O/N=C(\C)SC | inactive |  | inactive | inactive | 54.5 µM (active) | inactive | inactive |  | inactive | inactive |  |  |  | inactive | inactive |  |  | inactive | inactive |  |
| CC(C)(C)C(O)C(Oc1ccc(Cl)cc1)n1cncn1 (configuration not stated) | inactive |  | inactive | inactive | inactive |  |  |  |  | inactive | inactive |  |  | inactive |  |  | inactive |  |  | -1.67% [at 3.15 µM] |
| COP(=S)(Oc1cc(Cl)c(Br)cc1Cl)c1ccccc1 (configuration not stated) | inactive | inactive | inactive | inactive | inactive | inactive |  | inactive | inactive | inactive | inactive |  |  | inactive |  |  | inactive | 27.3 µM (active) | inactive |  |
